Screening results as filed in PubChem BioAssay.
Only some compounds are listed: those with a hit (about 2.9% of all), similar ones and a draw of the others.
MEKK3 PB1 HTS – modulators of MEKK3-MEK5 PB1 binding, primary screen, biochemical, wildtype MEKK3, multiplex bead flow cytometry, Alexa488-MEK5 | Mitogen-activated protein kinase kinase kinase 3 (Homo sapiens), Q99759 | bead-based flow cytometry, Alexa488-MEK5 binding to MEKK3; actives lie on both sides; 0 = blocked by unlabeled MEK5, 100 = vehicle | binding response (% of control), % at 10 µM | 1.4% of 290,000 active;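 active = binding response more than 3 SD above or below the average of its plate-row segment, actives on both sides; inconclusive = wells at one plate position flagged as instrument error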;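 note: Alexa488 bead fluorescence after subtracting the streptavidin-only scavenger bead signal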
MEKK2wt PB1 HTS – modulators of MEK5 binding to wildtype MEKK2, primary screen, biochemical, multiplex bead flow cytometry, Alexa488-MEK5 | Mitogen-activated protein kinase kinase kinase 2 (Homo sapiens), Q9Y2U5 | Alexa488-MEK5 binding to MEKK2 WT; actives lie on both sides | binding response (% of control), % at 10 µM | 1.1% of 290,000 active; in the data active = binding response below about 67% or above about 130%; inconclusive = no clear call, values can overlap the other calls; inactive = in between
dFosB activator – activators of delta FosB homodimer, primary screen, biochemical, fluorescence polarization, TAMRA-CDK5 oligo, single point; Protein FosB (Mus musculus), P13346; purified delta FosB; percent of positive-control signal above neutral wells; activation, % at 25 µM; 0.99% of 340,000 active; AID 493131, 2011;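 active = mean activation above about 17%, with every replicate also reaching it, limit read from the data, passing the limit was not always enough; inconclusive = only one of the two conditions met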
Target sequence (P13346 whole entry, looked up): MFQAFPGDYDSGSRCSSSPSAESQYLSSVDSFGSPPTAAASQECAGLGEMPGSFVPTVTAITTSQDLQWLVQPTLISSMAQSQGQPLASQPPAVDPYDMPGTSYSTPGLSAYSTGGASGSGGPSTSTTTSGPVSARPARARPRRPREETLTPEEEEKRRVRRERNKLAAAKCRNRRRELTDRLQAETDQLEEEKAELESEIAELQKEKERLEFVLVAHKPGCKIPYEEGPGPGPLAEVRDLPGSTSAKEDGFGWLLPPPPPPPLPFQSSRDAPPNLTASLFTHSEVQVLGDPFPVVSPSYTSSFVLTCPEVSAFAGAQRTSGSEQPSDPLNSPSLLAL
MEKK2 mut-MEK5 – MEK5 binding signal on mutant MEKK2 PB1, primary screen, biochemical, multiplex bead flow cytometry, Alexa488-MEK5; percent response, % at 10 µM; Alexa488-MEK5 binding to MEKK2 mutant; 0.35% of 290,000 active; in the data active = percent response above about 24%, passing the limit was not always enough
DNA FID counter – compounds displacing fluorescent DNA intercalator, primary screen, artefact control for HCV NS3 helicase inhibitor project, biochemical, FID fluorescence | DNA fluorescent intercalator displacement | inhibition, % at 7.9 µM | 0.17% of 290,000 active | AID 1845, 2009; in the data active = inhibition above about 37%;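 note: 0% = vehicle and 100% = reference compound; higher means more ethidium bromide displaced from hairpin DNA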
* = called active by the depositor; [ ] = remark or other dose.

Cc1c(C)n(CCN(C)C)c2ccc(C(=O)OCCN(C)C)cc12 was read as MEKK3 PB1 HTS 103.0, MEKK2wt PB1 HTS 110.0, dFosB activator 20.2*, MEKK2 mut-MEK5 8.0 and DNA FID counter 62.4*.
O=C(c1ccc2c(c1)OCO2)N1CCc2ccccc21 was read as MEKK3 PB1 HTS 101.0, MEKK2wt PB1 HTS 103.0, dFosB activator -5.8, MEKK2 mut-MEK5 3.0 and DNA FID counter -16.4.
Screening Nc1ccc2cccc(O)c2c1 returned dFosB activator -8.4.
For CC(NCc1ccc(S(N)(=O)=O)cc1)C(=O)N1c2ccccc2CC1C (stereo unspecified) the results were MEKK3 PB1 HTS 99.0, MEKK2wt PB1 HTS 106.0, dFosB activator -0.3, MEKK2 mut-MEK5 1.0 and DNA FID counter -0.6.
`COCCCNCCCOc1ccc(C(C)(C)c2ccccc2)cc1` gave MEKK3 PB1 HTS 94.0, MEKK2wt PB1 HTS 99.0, dFosB activator -4.0, MEKK2 mut-MEK5 -1.0 and DNA FID counter 7.5.
Screening Fc1ccc(Nc2nc(NCc3ccco3)c3ccccc3n2)cc1 returned MEKK3 PB1 HTS 102.0, MEKK2wt PB1 HTS 133.0, dFosB activator 52.7*, MEKK2 mut-MEK5 7.0 and DNA FID counter 19.0.
`COc1ccccc1N1CCN(C(=O)C2C3C=CC4(CN(Cc5ccccc5Cl)C(=O)C24)O3)CC1` (stereo unspecified) gave MEKK3 PB1 HTS 82.0*[inhibitor], MEKK2wt PB1 HTS 86.0, dFosB activator 6.8, MEKK2 mut-MEK5 -2.0 and DNA FID counter -34.0.
Screening COCCN(C(=O)c1cccc(OC)c1)c1nnc(-c2ccncc2)s1 returned MEKK3 PB1 HTS 96.0, MEKK2wt PB1 HTS 101.0, dFosB activator -15.3, MEKK2 mut-MEK5 4.0 and DNA FID counter -3.5.
COc1ccc2sc(N(CCCN(C)C)C(=O)c3ccc(C(=O)c4ccccc4)cc3)nc2c1 was read as dFosB activator 21.7*.
O=C(Nc1ccccc1)C1=C[C@@H](C2CC2)C[C@@H](OCCCCO)O1 was read as MEKK3 PB1 HTS 105.0, MEKK2wt PB1 HTS 105.0, dFosB activator 0.2, MEKK2 mut-MEK5 10.0 and DNA FID counter -13.1.
For CCOC(=O)Oc1c(OC)cc(C(=O)O[C@@H]2C[C@@H]3CN4CCc5c([nH]c6cc(OC)ccc56)[C@H]4C[C@@H]3[C@H](C(=O)OC)[C@H]2OC)cc1OC the results were dFosB activator 29.3*.
Screening Cn1c(=O)c2ncn(CC(=O)Nc3cccc(-c4nc5ccccc5s4)c3)c2n(C)c1=O returned MEKK3 PB1 HTS 106.0, MEKK2wt PB1 HTS 104.0, dFosB activator 78.3*, MEKK2 mut-MEK5 7.0 and DNA FID counter -2.4.
`COc1ccc(N2C(=O)CCC(C(=O)N3CCN(c4ccccn4)CC3)C2c2ccc(F)cc2)cc1` (stereo unspecified) gave MEKK3 PB1 HTS 99.0, MEKK2wt PB1 HTS 96.0, dFosB activator -0.1, MEKK2 mut-MEK5 -5.0 and DNA FID counter -35.1.
Screening CCC(=O)Nc1nnc(S(=O)(=O)N(C)c2ccccc2)s1 returned MEKK3 PB1 HTS 101.0, MEKK2wt PB1 HTS 104.0, dFosB activator -8.0, MEKK2 mut-MEK5 -2.0 and DNA FID counter -1.7.
For CCN1CCCC(OC(=O)c2cc(-c3ccc(C)cc3)nc3ccccc23)C1 (stereo unspecified) the results were MEKK3 PB1 HTS 101.0, MEKK2wt PB1 HTS 122.0, dFosB activator -30.1, MEKK2 mut-MEK5 7.0 and DNA FID counter 38.5*.
Screening O=C(O)CNC(=S)N(Cc1ccc(F)cc1)C1CCCCC1 returned MEKK3 PB1 HTS 91.0, MEKK2wt PB1 HTS 88.0, dFosB activator 4.2, MEKK2 mut-MEK5 -8.0 and DNA FID counter -31.1.
`Cc1ccn2c(Nc3ccc4c(c3)OCO4)c(-c3ccccn3)nc2c1` gave MEKK3 PB1 HTS 101.0, MEKK2wt PB1 HTS 103.0, dFosB activator 20.6*, MEKK2 mut-MEK5 -2.0 and DNA FID counter 1.5.
`COc1ccc(C(CNC(=O)c2ccc(NS(=O)(=O)c3ccc(F)c(C)c3)cc2)N2CCCC2)cc1` (stereo unspecified) gave dFosB activator -14.6.
Screening COc1cccc(C(=O)Nc2ccc(-n3nncc3C(C)(C)C)cc2)c1 returned MEKK3 PB1 HTS 103.0, MEKK2wt PB1 HTS 98.0, dFosB activator -9.4, MEKK2 mut-MEK5 -1.0 and DNA FID counter -17.8.
CCOc1ccc(NCc2cccn2-c2nnc(N3CCC(C(=O)NCCCN4C(C)CCCC4C)CC3)s2)cc1 (stereo unspecified) was read as MEKK3 PB1 HTS 107.0, MEKK2wt PB1 HTS 152.0*, dFosB activator -3.8, MEKK2 mut-MEK5 25.0* and DNA FID counter 41.3*.
COc1ccc(CC(=O)Nc2cccc(-c3ccc4nncn4n3)c2)cc1OC was read as MEKK3 PB1 HTS 106.0, MEKK2wt PB1 HTS 98.0, dFosB activator 63.5*, MEKK2 mut-MEK5 -2.0 and DNA FID counter -16.1.
For CCOc1ccc(OCCCC(=O)N(CC)CC(=O)Nc2c(F)cccc2F)cc1 the results were dFosB activator -4.4.
CCN1CCN(Cc2ccc(NC(=O)c3ccc(C)c(NC(=O)C4=NN(c5ccccc5)C(=O)C4)c3)cc2C(F)(F)F)CC1 was read as MEKK3 PB1 HTS 96.0, MEKK2wt PB1 HTS 94.0, dFosB activator 66.3* and MEKK2 mut-MEK5 7.0.
`O=C(CN1CCOCC1)N1CCOCC1` gave dFosB activator -1.5.
For COc1ccccc1N(Cc1ccccc1)S(=O)(=O)c1cccc(C(=O)Nc2cccc(C)n2)c1 the results were MEKK3 PB1 HTS 104.0, MEKK2wt PB1 HTS 113.0, dFosB activator -4.1, MEKK2 mut-MEK5 8.0 and DNA FID counter -19.3.
CCCN1CCC(NCc2cn(C)nc2-c2ccc(Oc3ccccc3)cc2)CC1 was read as MEKK3 PB1 HTS 110.0, MEKK2wt PB1 HTS 120.0, dFosB activator 9.1, MEKK2 mut-MEK5 8.0 and DNA FID counter 38.9*.
Cc1ccc(C)c(S(=O)(=O)N2CCN(C(=O)CN3C(=O)NC(C)(C)C3=O)CC2)c1 was read as dFosB activator -9.9.
For COc1cccc(NC(=O)CN(C)C(=O)c2ccc(-c3cccc(C(F)(F)F)c3)o2)c1 the results were dFosB activator -20.0.
`CCOC(=O)C1CCN(S(=O)(=O)CCNC(=O)c2cccc(OC)c2)CC1` gave dFosB activator -3.0.
`CC1CC(C)CN(CCCNC(=O)c2ccc3c(c2)N(Cc2ccccc2)C(=O)c2ccccc2S3=O)C1` (stereo unspecified) gave MEKK3 PB1 HTS 105.0, MEKK2wt PB1 HTS 145.0*, dFosB activator 8.8, MEKK2 mut-MEK5 10.0 and DNA FID counter 34.9.
`CCOC(=O)C1(Cc2ccccc2C(F)(F)F)CCN(C2CCN(C(C)C)CC2)CC1` gave MEKK3 PB1 HTS 108.0, MEKK2wt PB1 HTS 101.0, dFosB activator 3.7, MEKK2 mut-MEK5 -13.0 and DNA FID counter 44.7*.
OCCNc1nc(-c2ccccc2)nc2ccccc12 was read as MEKK3 PB1 HTS 97.0, MEKK2wt PB1 HTS 98.0, dFosB activator -6.8, MEKK2 mut-MEK5 -2.0 and DNA FID counter -5.1.
